# Bioassay records: PubChem, several laboratories
# The list is not random: actives were taken first. Their share in the collection is about 12%.
# Calpain2 inh: inhibitors of pig calpain II, primary screen, biochemical, fluorogenic peptide substrate, 1536-well | purified calpain II, 30 min | inhibition, % at 16 µM | 0.37% of 220,000 active;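 active = inhibition above about 50%, limit read from the data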
# ROMK primary: ROMK potassium channel modulators, primary screen, cell-based, thallium flux, MLSMR library; AID 1918, 2009; ATP-sensitive inward rectifier potassium channel 1 (Homo sapiens), P48048; 2% of 130,000 active; B-score at 10 µM; Tet-inducible ROMK, thallium flux fluorescence; actives lie on both sides;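 active = signal ratio slope over the read window, or its plate-corrected B-score, at least 3 SD from the plate mean, either direction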;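 also: B-score of the F/F0 ratio slope over 7 to 12 s after thallium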
# KCC2 mod: KCC2 cotransporter modulators, thallium flux, primary screen, cell-based, HEK293 KCC2, FluoZin-2 fluorescence, MLSMR. Solute carrier family 12 member 5 (Homo sapiens), Q9H2X9. KCC2 cells, thallium flux FluoZin-2 fluorescence. B-score of Tl+ flux slope (higher = more flux/activation; lower = inhibition) at 10 µM. 2.2% of 190,000 active;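 active = thallium flux slope and its plate-corrected score both differing from the plate sample mean at a set confidence after two filtering rounds, in either direction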;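 also: slope of fluorescence scaled to starting intensity during 10 to 20 s after thallium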
# Target sequence (Q9H2X9 whole entry, looked up): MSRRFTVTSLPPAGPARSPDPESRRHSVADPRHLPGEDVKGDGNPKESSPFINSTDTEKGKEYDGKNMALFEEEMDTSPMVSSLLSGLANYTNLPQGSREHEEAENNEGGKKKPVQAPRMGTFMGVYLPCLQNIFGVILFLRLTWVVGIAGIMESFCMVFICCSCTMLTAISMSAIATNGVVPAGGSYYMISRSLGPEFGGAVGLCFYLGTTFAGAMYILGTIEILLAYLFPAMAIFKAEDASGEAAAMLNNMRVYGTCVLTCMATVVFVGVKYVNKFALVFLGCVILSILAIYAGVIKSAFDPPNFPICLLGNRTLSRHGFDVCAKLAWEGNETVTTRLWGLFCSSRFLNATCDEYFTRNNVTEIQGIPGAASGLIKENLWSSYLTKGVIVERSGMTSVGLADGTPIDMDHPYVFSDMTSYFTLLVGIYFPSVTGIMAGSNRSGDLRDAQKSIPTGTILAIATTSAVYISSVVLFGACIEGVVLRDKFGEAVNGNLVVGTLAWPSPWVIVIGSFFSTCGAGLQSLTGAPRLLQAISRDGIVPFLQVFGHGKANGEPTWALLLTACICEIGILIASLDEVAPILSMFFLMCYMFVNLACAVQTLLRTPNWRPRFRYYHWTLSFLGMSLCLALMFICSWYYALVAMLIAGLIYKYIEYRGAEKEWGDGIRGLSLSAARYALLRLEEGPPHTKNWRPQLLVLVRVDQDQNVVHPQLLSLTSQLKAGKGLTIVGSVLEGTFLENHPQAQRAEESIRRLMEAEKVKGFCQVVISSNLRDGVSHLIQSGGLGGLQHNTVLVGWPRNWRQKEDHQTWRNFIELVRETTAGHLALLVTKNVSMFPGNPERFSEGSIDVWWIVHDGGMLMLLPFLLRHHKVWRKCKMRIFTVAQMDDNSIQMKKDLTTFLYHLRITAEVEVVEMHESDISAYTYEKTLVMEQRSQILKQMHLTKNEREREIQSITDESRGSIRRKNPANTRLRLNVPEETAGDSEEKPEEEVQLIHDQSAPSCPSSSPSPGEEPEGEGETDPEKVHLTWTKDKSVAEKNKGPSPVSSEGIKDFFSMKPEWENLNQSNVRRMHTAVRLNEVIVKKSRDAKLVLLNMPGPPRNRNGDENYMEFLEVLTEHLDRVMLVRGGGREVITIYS
# WT yeast gro inh: growth inhibition of WT strain, primary screen, mitochondrial fusion inhibitor project, WT and mutant strains, chemical genetic; mitochondrial fusion phenotypic screen; inhibition, % at 10 µM; 2.1% of 190,000 active; in the data active = inhibition above about 58%; tested in S. cerevisiae
# L major viab: Leishmania major promastigote growth inhibition, primary screen; Leishmania major promastigotes, resazurin fluorescence viability; inhibition, % at 10 µM; 9% of 200,000 active; AID 1063, 2008; in the data active = inhibition above about 50%;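 also: promastigotes grown with compound for 44 hours at 28 °C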
# An asterisk follows results filed as active; nt = no result shown.
SMILES,Calpain2 inh,ROMK primary,KCC2 mod,WT yeast gro inh,L major viab
O=[N+]([O-])c1cnn(-c2nc(-c3cccs3)cc(C(F)(F)F)n2)c1,5,0.19,1.2,8,-14
CC(=O)c1cc(-c2ccccc2)n(CC(=O)N2CCC(N3CCCCC3)CC2)c1C,2,nt,1.4,-3,95*
Cc1ccsc1C1Nc2ccccc2C(=O)N1O (stereo not given),-6,nt,-0.77,-12,-7
CCC(CO)n1c(SCc2cc([N+](=O)[O-])cc3c2OCOC3)nc2ccccc2c1=O (stereo not given),19,nt,-1.3,53,81*
OCCC1CN(C2CSCCSC2)CCN1Cc1ccccc1 (stereo not given),16,nt,nt,9,-1
CCOC(=O)c1ccc(NC(=S)N2CCC(O)CC2)cc1,-8,0.95,0.52,-17,-2
O=C(CSc1nc2ccccc2c(=O)n1-c1ccccc1)NCc1ccco1,-8,nt,nt,6,61*
COCCNC(=O)C(NC(=O)C1CCCCC1)C12CC3CC(CC(C3)C1)C2 (stereo not given),36,nt,-0.37,0,-3
CC[C@H](C)[C@H](NC(=O)c1ccc(Cl)cc1)C(=O)OCC(=O)c1ccc2c(c1)NC(=O)CO2,-23,0.73,nt,-6,100*
CCN(CC)CCn1c(SCC(=O)NCCC2=CCCCC2)nc2c(sc3ccccc32)c1=O,-21,0.25,-0.14,32,68*
CCc1cccc(CC)c1NC(=O)/C(C#N)=C/c1ccccc1C(F)(F)F,-21,nt,-0.72,68*,97*
CCC(C)c1ccccc1OCCn1ccnc1 (stereo not given),8,0.18,-0.22,36,69*
COc1cc(OC)cc(C(=O)NCC(=O)OCc2nc3ccccc3s2)c1,-26,0.049,-1.6,-16,0
C=CCOc1c(Br)cc(CNc2ccc(NC(=O)CCC)cc2)cc1OCC,-19,nt,-0.097,22,87*
Fc1c(F)c(F)c(CSc2nc3ccccc3[nH]2)c(F)c1F,6,-0.91,nt,26,18
Cc1ccc(Oc2nc3c(C)cccn3c(=O)c2/C=C(\C#N)C(N)=O)cc1,-22,nt,-0.55,nt,nt
CC1CCN(c2ccc(C(=O)Nc3ccc4c(c3)OCO4)cc2[N+](=O)[O-])CC1,25,0.022,-0.032,11,98*
CCCCNC(=O)COC(=O)c1ccc(NC(C)=O)cc1,-14,0.09,-0.088,-1,-2
O=C(CCc1ccccc1)Nc1ccncc1,-27,nt,-0.34,5,-5
COCCn1nnnc1C(c1cccs1)N1CCN(c2ccccc2)CC1 (stereo not given),-15,nt,nt,-13,-4
O=C(NCc1cccnc1)c1ccc(S(=O)(=O)N2CCCCCC2)cc1,3,-0.23,-0.0052,-13,3
COc1ccc(C(=O)NCC(=O)N/N=C(C)\C=C\c2ccccc2)cc1OC,-15,0.78,0.092,7,-3
NS(=O)(=O)c1cccc(NC(=O)Cn2cnc3ccccc3c2=O)c1,21,0.82,0.28,3,-1
Cc1cc(OCCCCCNCCO)ccc1Cl,16,-1.9,0.64,1,100*
CCOC(=O)c1c(NC(=O)C2COc3ccccc3O2)sc(C(C)=O)c1C (stereo not given),3,nt,0.92,3,4
SMILES,Calpain2 inh,ROMK primary,KCC2 mod,WT yeast gro inh,L major viab
COc1ccc(NC(=O)c2cc3ccc4c5ccccc5[nH]c4c3cc2O)cc1,3,nt,-0.097,nt,nt
Cc1c(O)ccc(NC(=O)/C=C/c2ccccc2)c1C,-1,-1.1,0.55,-4,0
CC(C)[C@@H]1CC[C@@H](C)c2c(-c3ccccc3)n[nH]c21,8,0.58,1.1,62*,18
Cn1nc(-c2ccccc2)c(CN2CCN(c3ncccn3)CC2)c1Cl,26,0.018,-2.3,5,1
COc1ccc(N2CCN(C(CNS(=O)(=O)c3cc(F)ccc3F)c3cccnc3)CC2)cc1 (stereo not given),27,0.4,nt,-3,99*
COCC1CCN(Cc2cn(C)nc2-c2cccc(Cl)c2)C1 (stereo not given),20,0.87,-0.68,17,1
CCOC(=O)c1ccc(NC(=O)Oc2cc(C)c(Cl)cc2C(C)C)cc1,-8,nt,-0.69,nt,nt
CCCCn1nc(C(=O)Nc2cc(S(=O)(=O)N(C)C)ccc2C)c2ccccc2c1=O,-25,nt,0.59,nt,nt
Cc1cccc(NC(=S)N(CCCN2CCOCC2)C(C)c2cc3ccccc3o2)c1 (stereo not given),15,0.045,-1.8,42,81*
Cc1ccc(-c2nnn(CC(=O)Nc3nnc(C(C)C)s3)n2)cc1,5,-0.81,-0.26,-7,-5
CCOC(=O)c1ccc(NC(=O)CC2S/C(=N/N=C/c3c[nH]c4ccccc34)NC2=O)cc1 (stereo not given),-30,0.59,-0.99,10,62*
C=CCNc1ncnc2c1[nH]c1ccc(Cl)cc12,-34,0,0.49,34,100*
CC1=CC2=NC(=O)/C(=C\c3cccn3CCOc3cc(C)ccc3C)C(=N)N2O1,18,0.67,-0.79,33,53*
CC(C)CCN1CCN(CC#Cc2ccccc2)CC1CCO (stereo not given),-18,0.44,0.079,-2,80*
Cc1ccc(NC(=O)/C=C/c2ccc([N+](=O)[O-])s2)c(C)c1,17,-0.49,-0.96,16,34
CCN1C(=O)c2c(C)nc3ccccc3c2C1=O,-23,nt,-0.47,11,0
CCOc1ccccc1N1CCN(Cc2ccc(OC)c(OC)c2)CC1,21,nt,-0.019,-3,1
C=C(C)CSc1cc(C)nc2c(-c3ccccc3)c(C)nn12,28,nt,-0.74,nt,nt
CCCCNC1=C(Br)C(=O)CC(C)(C)C1,-2,0.14,0.95,4,-3
COCC(C)n1c(SCc2ccc(OC)c(F)c2)nc2ccccc2c1=O (stereo not given),-2,0.98,-0.97,74*,100*
Oc1ccccc1N=Cc1sc2ccccc2c1Cl,2,nt,0.83,56,57*
Cc1ccc(OCC(=O)Nc2ccc3c(c2)OCO3)c([N+](=O)[O-])n1,-4,0.37,1.9,0,55*
Cc1nc2c(c(=O)n1CC1CCCO1)c1nc3ccccc3nc1n2CCC(C)C (stereo not given),nt,0.24,nt,nt,nt
CC(=O)c1c(N2CCN(Cc3ccccc3)CC2)[nH]c(-c2ccccc2)nc1=S,-39,7.5*,45*,40,32
COc1ccc(/C=N/NC(=O)CNC(=O)c2ccc(S(=O)(=O)N3CCOCC3)cc2)cc1OC,-2,0.93,0.19,-2,-8
COc1ccc(Nc2nc(C(=O)N3CCc4ccccc4C3)cs2)cc1,-3,nt,-0.97,75*,14
CC(=O)N1CCC(C(=O)Nc2cc(C)cc(C)c2)CC1,21,nt,nt,nt,nt
O=C(N=Nc1c(O)n(Cc2ccccc2)c2ccccc12)c1ccncc1,11,nt,-1.3,nt,nt
C=CCn1c(SCN2C(=O)c3ccccc3C2=O)nc2ccc(Cl)cc2c1=O,26,-1,42*,20,-5
